Holding throughout (assay): protein-binding microarray (PBM); PBM: ~300 nM protein, 6 mM HEPES pH 7.8, 80 mM KCl, 0.5 mM EDTA, 0.5 mM EGTA, 6% glycerol, 35 ng/ul poly-dIdC, 1% milk, 1 h, room temperature; Ap Aiptasia and Nv Nematostella (sea anemones) / Co Capsaspora / Aq Amphimedon (sponge) / Dm Drosophila / Hu human; RHD is the Rel homology domain; high values mean tight binding
What all share (details): dsDNA, one strand shown

One assay has as its target T1, GST-Ap-NF-kB RHD (Exaiptasia pallida (Aiptasia), UniProt A0A913YAJ5 2-422).
T1 sequence: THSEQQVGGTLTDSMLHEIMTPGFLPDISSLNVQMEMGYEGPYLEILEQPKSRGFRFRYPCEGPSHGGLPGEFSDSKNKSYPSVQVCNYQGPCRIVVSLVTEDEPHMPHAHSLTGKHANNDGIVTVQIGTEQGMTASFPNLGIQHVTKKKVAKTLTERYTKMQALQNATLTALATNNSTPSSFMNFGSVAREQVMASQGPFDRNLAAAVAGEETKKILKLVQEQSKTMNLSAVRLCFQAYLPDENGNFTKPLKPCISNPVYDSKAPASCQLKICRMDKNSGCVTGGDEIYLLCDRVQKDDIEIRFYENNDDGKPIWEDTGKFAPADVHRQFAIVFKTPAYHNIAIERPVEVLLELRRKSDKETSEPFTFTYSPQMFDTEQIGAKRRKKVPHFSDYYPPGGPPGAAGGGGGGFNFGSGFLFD

Assay [1] deals with T2, GST-Nv-NF-kB (Cys allele) (Nematostella vectensis, UniProt E5G601 2-411).
T2 sequence: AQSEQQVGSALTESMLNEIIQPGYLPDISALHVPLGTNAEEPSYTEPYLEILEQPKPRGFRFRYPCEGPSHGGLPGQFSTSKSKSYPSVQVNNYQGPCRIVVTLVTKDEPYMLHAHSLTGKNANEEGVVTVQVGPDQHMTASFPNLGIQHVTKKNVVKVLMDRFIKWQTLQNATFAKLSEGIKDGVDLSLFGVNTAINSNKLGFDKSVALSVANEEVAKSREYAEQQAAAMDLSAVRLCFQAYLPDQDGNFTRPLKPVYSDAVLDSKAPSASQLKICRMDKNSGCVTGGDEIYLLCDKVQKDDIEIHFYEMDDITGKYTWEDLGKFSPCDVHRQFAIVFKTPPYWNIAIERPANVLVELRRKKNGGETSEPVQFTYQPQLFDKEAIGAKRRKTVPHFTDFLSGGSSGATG

In assay [2] the target is T3, GST-Nv-NF-kB (Ser allele) (Nematostella vectensis, UniProt A7UNT2 2-411).
T3 sequence: T2 sequence with Q21R, C66S, S207N, E215Q, V217A, E225K, A268E, D399E

Another assay concerns the target T4, GST-Co-NF-kB (Capsaspora owczarzaki, UniProt F1ARL5 200-546).
T4 sequence: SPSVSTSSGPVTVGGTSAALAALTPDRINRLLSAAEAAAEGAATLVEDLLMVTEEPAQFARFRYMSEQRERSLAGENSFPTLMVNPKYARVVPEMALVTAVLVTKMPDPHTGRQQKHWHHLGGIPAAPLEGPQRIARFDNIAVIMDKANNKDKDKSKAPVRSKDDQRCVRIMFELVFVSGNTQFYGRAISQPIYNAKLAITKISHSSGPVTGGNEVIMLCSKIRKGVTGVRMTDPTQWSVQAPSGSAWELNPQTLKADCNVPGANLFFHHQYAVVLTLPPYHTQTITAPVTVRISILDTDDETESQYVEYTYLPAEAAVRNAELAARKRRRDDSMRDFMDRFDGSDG

In a further assay the target is T5, GST-Dm-Relish (Drosophila melanogaster, UniProt Q94527 99-473).
T5 sequence: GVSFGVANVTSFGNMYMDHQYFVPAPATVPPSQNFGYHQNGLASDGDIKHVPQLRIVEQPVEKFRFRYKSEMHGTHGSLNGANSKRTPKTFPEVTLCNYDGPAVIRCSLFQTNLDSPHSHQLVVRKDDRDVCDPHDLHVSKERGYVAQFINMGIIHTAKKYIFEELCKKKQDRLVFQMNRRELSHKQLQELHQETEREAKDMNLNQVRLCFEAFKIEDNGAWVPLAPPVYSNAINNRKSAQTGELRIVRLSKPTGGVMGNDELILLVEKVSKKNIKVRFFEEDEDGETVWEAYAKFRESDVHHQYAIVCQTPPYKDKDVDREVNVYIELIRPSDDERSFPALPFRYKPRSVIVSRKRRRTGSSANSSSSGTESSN

Another assay has as its target T6, GST-Aq-NF-kB (Amphimedon queenslandica, UniProt A9Y5G7 2-389).
T6 sequence: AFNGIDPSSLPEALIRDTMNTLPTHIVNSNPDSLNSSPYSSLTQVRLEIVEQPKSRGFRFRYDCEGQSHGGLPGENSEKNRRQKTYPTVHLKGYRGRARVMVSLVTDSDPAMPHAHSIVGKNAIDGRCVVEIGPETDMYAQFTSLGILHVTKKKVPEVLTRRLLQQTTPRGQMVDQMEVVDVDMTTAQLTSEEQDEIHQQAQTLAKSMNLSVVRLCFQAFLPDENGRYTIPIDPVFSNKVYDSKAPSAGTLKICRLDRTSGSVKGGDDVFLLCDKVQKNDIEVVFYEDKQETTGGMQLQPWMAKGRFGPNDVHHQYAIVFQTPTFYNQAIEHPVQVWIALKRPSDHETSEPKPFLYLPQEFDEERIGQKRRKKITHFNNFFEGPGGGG

In a further assay the target is GST-Hu-p50 (Homo sapiens, UniProt P19838 7-356).
Chain of GST-Hu-p50 (P19838 7-356): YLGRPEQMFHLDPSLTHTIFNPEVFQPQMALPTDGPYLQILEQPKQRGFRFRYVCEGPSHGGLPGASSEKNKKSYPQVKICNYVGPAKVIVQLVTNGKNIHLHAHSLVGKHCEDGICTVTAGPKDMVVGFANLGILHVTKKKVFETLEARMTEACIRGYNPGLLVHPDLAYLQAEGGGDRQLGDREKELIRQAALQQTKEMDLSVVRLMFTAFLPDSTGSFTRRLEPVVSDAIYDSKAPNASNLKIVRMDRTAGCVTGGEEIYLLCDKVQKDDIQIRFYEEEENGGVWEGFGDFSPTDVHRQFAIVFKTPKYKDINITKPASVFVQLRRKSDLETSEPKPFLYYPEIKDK

Where a chain is given by its changes, count along the chain named.

With “CCGATTAACATCACACAACCCCCTGATGTTAATCGGGTCTTGATTCGCTTGACGCTGCTG”, the binding signal in the assay with GST-Ap-NF-kB RHD is 5.16 z-score; in assay [1], 3.73 z-score; in assay [2] it was 4.93 z-score; with GST-Co-NF-kB it was 2.31 z-score; with GST-Dm-Relish it was 4.91 z-score; in the assay with GST-Aq-NF-kB, 3.93 z-score. In the assay with GST-Hu-p50, this sequence displayed a binding signal of 4.68 z-score.

“CCGATTAACATCAGGGAAGCCCCTGATGTTAATCGGGTCTTGATTCGCTTGACGCTGCTG”: the binding signal with GST-Ap-NF-kB RHD came to 9.42 z-score; in assay [1], 10.8 z-score; in assay [2], 7.12 z-score; in the assay with GST-Co-NF-kB, 1.97 z-score; with GST-Dm-Relish, 10.3 z-score; with GST-Aq-NF-kB, 9.75 z-score. The sequence also displayed a binding signal with GST-Hu-p50 of 6.02 z-score.

Regarding “CCGATTAACATCAGGGAAACTAATGATGTTAATCGGGTCTTGATTCGCTTGACGCTGCTG”, the binding signal in the assay with GST-Ap-NF-kB RHD is 2.58 z-score; in assay [1], 3.94 z-score; in assay [2] it was 4.37 z-score; in the assay with GST-Co-NF-kB, 3.69 z-score; in the assay with GST-Dm-Relish, 1.22 z-score; with GST-Aq-NF-kB, 3.45 z-score. This sequence displayed a binding signal in the assay with GST-Hu-p50 of 2.79 z-score.

For the sequence “CCGATTAACATCAAGGGGAATACTGATGTTAATCGGGTCTTGATTCGCTTGACGCTGCTG”, the binding signal with GST-Ap-NF-kB RHD amounted to 8.04 z-score; in assay [1] it was 9.26 z-score; in assay [2], 8.56 z-score; with GST-Co-NF-kB it was 6.16 z-score; in the assay with GST-Dm-Relish, 6.38 z-score; with GST-Aq-NF-kB, 6.62 z-score. This sequence yielded a binding signal in the assay with GST-Hu-p50 of 6.33 z-score.

“CCGATTAACATCAGGGGAACCCATGATGTTAATCGGGTCTTGATTCGCTTGACGCTGCTG”: the binding signal with GST-Ap-NF-kB RHD stood at 7.48 z-score; in assay [1] it was 5.77 z-score; in assay [2], 6.55 z-score; with GST-Co-NF-kB, 4.47 z-score; with GST-Dm-Relish, 8.55 z-score; with GST-Aq-NF-kB, 4.7 z-score. This sequence displayed a binding signal with GST-Hu-p50 of 4.58 z-score.

Regarding “CCGATTAACATCAGGCAAACCCCTGATGTTAATCGGGTCTTGATTCGCTTGACGCTGCTG”, the binding signal amounted to 3.13 z-score in the assay with GST-Ap-NF-kB RHD; 2.8 z-score in assay [1]; 1.51 z-score in assay [2]; 1.49 z-score with GST-Co-NF-kB; 3.13 z-score in the assay with GST-Dm-Relish; 4.85 z-score with GST-Aq-NF-kB. This sequence showed a binding signal with GST-Hu-p50 of 3.63 z-score.

Consider “CCGATTAACATCAAGGGGGGTAATGATGTTAATCGGGTCTTGATTCGCTTGACGCTGCTG”, for which the binding signal with GST-Ap-NF-kB RHD is 4.04 z-score; in assay [1] it was 4.87 z-score; in assay [2], 4.3 z-score; with GST-Co-NF-kB, 5.42 z-score; with GST-Dm-Relish it was 3.36 z-score; with GST-Aq-NF-kB, 4.75 z-score. The binding signal with GST-Hu-p50 was found to be 3.62 z-score.

Consider “CCGATTAACATCATAATCCCCCATGATGTTAATCGGGTCTTGATTCGCTTGACGCTGCTG”, for which the binding signal worked out at 7.75 z-score with GST-Ap-NF-kB RHD; 6.81 z-score in assay [1]; 7.45 z-score in assay [2]; 6.17 z-score with GST-Co-NF-kB; 5.67 z-score with GST-Dm-Relish; 5.96 z-score with GST-Aq-NF-kB. In the assay with GST-Hu-p50, this sequence returned a binding signal of 6.67 z-score.

Take “CCGATTAACATCAATAATCCCCCTGATGTTAATCGGGTCTTGATTCGCTTGACGCTGCTG”: the binding signal came out at 8.84 z-score with GST-Ap-NF-kB RHD; 8.72 z-score in assay [1]; 9.49 z-score in assay [2]; 6.87 z-score in the assay with GST-Co-NF-kB; 8.23 z-score in the assay with GST-Dm-Relish; 7.52 z-score in the assay with GST-Aq-NF-kB. In the assay with GST-Hu-p50, this sequence showed a binding signal of 7.52 z-score.

For the sequence “CCGATTAACATCAGGGAAAAACATGATGTTAATCGGGTCTTGATTCGCTTGACGCTGCTG”, the binding signal came out at 3.76 z-score with GST-Ap-NF-kB RHD; 5.03 z-score in assay [1]; 7.18 z-score in assay [2]; 5.51 z-score in the assay with GST-Co-NF-kB; 6.52 z-score in the assay with GST-Dm-Relish; 5.27 z-score with GST-Aq-NF-kB. This sequence gave a binding signal with GST-Hu-p50 of 4.03 z-score.

Take “CCGATTAACATCAAAAATTCCCGTGATGTTAATCGGGTCTTGATTCGCTTGACGCTGCTG”: the binding signal with GST-Ap-NF-kB RHD came out at 5.97 z-score; in assay [1], 8.78 z-score; in assay [2], 8.06 z-score; with GST-Co-NF-kB, 6.08 z-score; with GST-Dm-Relish, 7.67 z-score; with GST-Aq-NF-kB, 7.49 z-score. Moreover, the binding signal with GST-Hu-p50 came to 5.55 z-score.

With “CCGATTAACATCAAATGTTCCCCTGATGTTAATCGGGTCTTGATTCGCTTGACGCTGCTG”, the binding signal with GST-Ap-NF-kB RHD was determined as 5.58 z-score; in assay [1], 6.77 z-score; in assay [2], 7.62 z-score; with GST-Co-NF-kB, 9.87 z-score; with GST-Dm-Relish, 5.59 z-score; with GST-Aq-NF-kB, 6.21 z-score. The binding signal with GST-Hu-p50 was 4.41 z-score.

Values taken from PMC5700166.
